DAX1 inh-1: NR0B1 (DAX1) inhibition | P51843 | HEK293 Gal4-DAX1 luciferase reporter, luminescence | inhibition, % at 6.75 µM | hit rate 0.99% among 340,000;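 active means inhibition above the mean over all tested compounds plus 3 SD, cut at about 4.2% in these data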;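 further: inhibition shows as a rise in luminescence from relieved DAX1 repression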
Target sequence (P51843 207-470 limits assumed): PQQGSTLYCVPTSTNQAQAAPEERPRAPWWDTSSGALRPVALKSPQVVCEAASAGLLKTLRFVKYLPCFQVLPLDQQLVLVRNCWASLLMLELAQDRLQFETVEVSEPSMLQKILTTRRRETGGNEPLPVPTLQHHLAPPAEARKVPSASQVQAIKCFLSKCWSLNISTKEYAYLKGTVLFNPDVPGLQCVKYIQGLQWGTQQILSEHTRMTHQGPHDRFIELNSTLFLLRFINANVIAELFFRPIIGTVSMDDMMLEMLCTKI
hgDAF12 agonist: activates the H. glycines DAF-12 receptor ligand-binding domain | HEK293 GAL4-hgDAF12 UAS-luciferase reporter, agonist luminescence; normalized to butyrate control | activation, % at 6.8 µM | hit rate 1.8% among 370,000 | AID 687014;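 active means activation above a cutoff set at the mean of all screened compounds plus 3 SD, cut at about 10% in these data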
DAX1 inh-2: DAX1 (NR0B1) inhibition, primary screen | HEK293T StAR-luciferase reporter, SF-1/DAX-1 repression relief | inhibition, % at 6.8 µM | hit rate 1.1% among 370,000 | AID 652010;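 active means inhibition above the mean over all tested compounds plus 3 SD, cut at about 3.6% in these data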;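 further: higher inhibition means more luminescence from relief of DAX-1 repression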
hcDAF-12 act: activates DAF-12 receptor from parasite H. contortus. HEK293 hcDAF-12 lit1-tk-luc reporter, luminescence; 0% DMSO, 100% Δ7-dafachronic acid. activation, % at 6.8 µM. hit rate 1.4% among 370,000. AID 652067;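 active means activation above the mean of all tested compounds plus 3 SD, cut at about 5.5% in these data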
ssDAF12 agonist: activates DAF-12 receptor from parasite S. stercoralis; HEK293 ssDAF-12/GRIP1 lit1-tk-luc reporter, luminescence; % of 3 µM dafachronic acid response; activation, % at 6.8 µM; hit rate 1% among 370,000; AID 652126;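 active means activation above the mean over all tested compounds plus 3 SD, cut at about 0.9% in these data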
Each line names hits and unclear results; the compound was inactive in the other large screens. Shown are actives, neighbours in structure and some others; about 4.1% of the full set was active somewhere.

CC1(C)CC(=O)c2cnc(NC3CC3)nc2C1	none
COCCNC(=O)C(c1ccc(Cl)cc1)N(Cc1ccco1)C(=O)CCC(=O)Nc1ccccn1 (centres undefined)	DAX1 inh-1 8.8
CC(Sc1nnc(COc2ccccc2)n1Cc1ccccc1)C(=O)O (centres undefined)	ssDAF12 agonist 0.9
Nc1nc(-c2ccccc2)c(N=Nc2ccc(Cl)cc2)s1	ssDAF12 agonist 1.2
c1csc(-c2noc(COc3ccc4c(c3)CCCC4)n2)c1	hgDAF12 agonist 12, DAX1 inh-2 4.0
COc1ccc(C(CNC(=O)c2ccc(S(=O)(=O)Nc3ccccc3OC)cc2)N2CCCC2)cc1 (centres undefined)	DAX1 inh-2 4.2
C[C@@H]1CN([C@H](C)CO)C(=O)c2cc(NC(=O)Cc3cn(C)c4ccccc34)ccc2O[C@H]1CN(C)C(=O)Nc1ccc2c(c1)OCO2	hcDAF-12 act 6.2
Cc1nc2ccc(NC(=O)c3ccc(Cl)s3)cc2s1	DAX1 inh-1 4.9, DAX1 inh-2 4.1
S=c1nc(-c2sccc2OCc2ccc(Cl)cc2Cl)[nH][nH]1	none
CCc1nnc(NC(=O)CSc2nnc3c(n2)[nH]c2ccccc23)s1	ssDAF12 agonist 1.8
Cc1nc2ccc(NC(=O)c3cccnc3)cc2s1	none
Cc1cccc(/C=C/c2ccccc2)n1	hgDAF12 agonist 10.8 (no result: DAX1 inh-1)
COc1cc([N+](=O)[O-])ccc1NC(=O)c1cccc(NC(=O)C(C)C)c1	none
O=C(CSC1CC(=O)N(CCc2ccccc2)C1=O)Nc1ccc(Br)cc1 (centres undefined)	hcDAF-12 act 5.8
COc1ccc(-c2cc(CNc3nc4cc(-c5ccccc5C)sc4c(=O)n3C)on2)cc1	DAX1 inh-2 4.3 (no result: DAX1 inh-1)
Cc1cc(=O)[nH]c(N/N=C/c2ccc(N(C)C)cc2)n1	none
CCc1cc(=O)oc2cc(OCC(=O)N3CCC(C(=O)O)CC3)ccc12	DAX1 inh-1 4.6
N#CCn1cnc2c(oc3ccccc32)c1=O	none (no result: hgDAF12 agonist, DAX1 inh-2, hcDAF-12 act, ssDAF12 agonist)
COc1ccc(Cc2nc(=S)[nH][nH]2)cc1Br	DAX1 inh-1 4.5
Cc1ccc(C(=O)OCC(=O)NC2CCCC2)cc1	none
CCN1C(=S)SC(=O)C1=C1C=C(C)OC(C)=C1	none
C/C(N)=C(/C#N)C(=O)CSc1nn(-c2ccc(Cl)cc2)c(=S)s1	hgDAF12 agonist 10
CCOc1ccc(/C=N/Nc2cc(N3CCOCC3)ncn2)c(O)c1	none
OC[C@@H]1CN(Cc2ccc(-c3ccccc3)cc2)C[C@H](n2cnc3c(NCc4ccc(F)cc4)ncnc32)O1	none (no result: DAX1 inh-1)
COCC(=O)N1C[C@H]2CON(C)[C@H]2C[C@H]1c1cccc(-c2cc(Cl)cc(Cl)c2)c1	none (no result: DAX1 inh-1)
O=C(N[C@H](C(=O)N1CCC[C@H]1C(=O)NCCc1ccccc1Cl)c1ccccc1)c1ccc(Cl)cc1Cl	none (no result: DAX1 inh-1)
O=C(Nc1ccc(/C=C/c2nc3ccccc3o2)cc1)c1cccc(C(F)(F)F)c1	none
Cc1nccn1CC(=O)N/N=C/c1ccccc1O	none
CC(NC(=O)CCN1C(=O)c2ccccc2C1=O)c1ccccc1 (centres undefined)	DAX1 inh-1 4.5
Cc1ccc(CONC(=O)c2cccc([N+](=O)[O-])c2)cc1	DAX1 inh-1 4.7
CCOC(=O)C1(Cc2cccc(OC)c2)CCCN(C(=O)CNC(C)=O)C1 (centres undefined)	hgDAF12 agonist 13
Cc1ccc(C=C2C(=O)c3ccccc3C2=O)o1	hcDAF-12 act 6.3
CC(OC(=O)c1ccc(S(=O)(=O)N2CCCCC2)cc1)C(=O)Nc1ccc(C(N)=O)cc1 (centres undefined)	none
CC(C)(C)n1ncc2c(=O)n(CC(=O)c3ccc(Cl)cc3)cnc21	hgDAF12 agonist 11.6
C=CCn1c(O)c(N=NC(=O)OCC)c2ccccc21	none
O=C(O)CCCC(=O)Nc1ccc(Oc2ncnc3cc(Cl)ccc23)nc1	DAX1 inh-1 5.9
Cn1cc(CC(=O)Nc2ccc(Nc3cccnc3)c(Br)c2)c2ccccc21	none (no result: DAX1 inh-1)
Cc1cc2nc(-c3cccc(Cl)c3)c(CC3CCCCC3)n2c(C)c1Br	none (no result: DAX1 inh-1)
CCNc1ccccc1	none (no result: DAX1 inh-1)
COCCCNC(=O)[C@H]1O[C@@H](n2cnc3c(=O)[nH]c(N)nc32)[C@H](O)[C@@H]1O	none (no result: DAX1 inh-1)
Cc1ccc(S(=O)(=O)N2[C@@H](Cc3ccccc3)CO[C@H]2CC(=O)c2ccccc2)cc1	none (no result: DAX1 inh-1)
Cc1cc(OCC(=O)N2CCCCCC2)ccc1[N+](=O)[O-]	hgDAF12 agonist 12.3
O=C(Cc1c[nH]c2ccccc12)Nc1ccc(Nc2cccnc2)c(-c2ccc(-c3ccccc3)cc2F)c1	hcDAF-12 act 5.7 (no result: DAX1 inh-1)
COCCCNC(=S)N(CCO)Cc1cc2cc3c(cc2[nH]c1=O)OCO3	none
O=C1NC[C@H](CCCCN2C[C@@H](Cc3ccccc3)N(Cc3ccccc3)C(=O)C2=O)N(CCC2CCCCC2)C1=O	none (no result: DAX1 inh-1)
Cc1cc(C)c2c(N)c(C(=O)N/N=C/c3cccnc3)sc2n1	none (no result: DAX1 inh-1)
CSCCNC(=O)C1(C)CCN1C(=O)C/C=C/c1ccccc1 (centres undefined)	ssDAF12 agonist 1.2 (no result: DAX1 inh-1)
COc1cc(C2C3=C(CC(C)(C)CC3=O)Nc3c2c(=O)[nH]c(=O)n3Cc2ccccc2)ccc1O (centres undefined)	DAX1 inh-1 4.3
C#CCNC[C@@H]1CSCCS(=O)(=O)N1	ssDAF12 agonist 0.9 (no result: DAX1 inh-1)
CCOC(=O)CC[C@@H]1CC[C@]2(CCCN(Cc3nccn3C)C2)O1	none (no result: DAX1 inh-1)
Cc1ccc(-c2cc(C(=O)NN=Cc3ccc(-c4ccccc4)cc3)[nH]n2)cc1	none (no result: DAX1 inh-1)
O=C(NCCOc1ccccc1F)c1cc(F)c(F)cc1Cl	hgDAF12 agonist 13, DAX1 inh-2 3.7, ssDAF12 agonist 1.2
COc1ccc(C(=O)NNC(=O)c2ccncc2)cc1	none
Cn1c(O)c(N=Nc2ccccc2)c2ccccc21	ssDAF12 agonist 1.2
Cc1cccc2sc(NC(=O)CCn3cccc3)nc12	hgDAF12 agonist 12
Cc1cccc(CN2CCN(C(=S)Nc3ccccc3)CC2)c1	DAX1 inh-1 11
COC(=O)C1CN(Cc2cn(Cc3ccccc3)nn2)CCS(=O)(=O)N1Cc1ccc(F)cc1 (centres undefined)	none (no result: DAX1 inh-1)
N/C(=N/O)C(c1ccccc1)c1ccccc1	hcDAF-12 act 5.8
COc1ccc(NC(=O)CN(C)C(=O)CCCc2c[nH]c3ccccc23)cc1	none
O=C(Cn1cnc2c(OCc3ccccc3)ncnc21)NCC1CCCO1 (centres undefined)	none
Cc1cc(C2=NNC(=NC3CC3)SC2)c(C)n1Cc1ccco1	none
